Data reported in PubChem BioAssay (EPA / NIEHS).
Inconclusive results are not listed. The source made the active and inactive calls. Rule for the calls, unless noted: active = hit-call score of the fitted dose curve at least 0.9, where 1 is the maximum; inconclusive = response in the unintended direction; inactive = score below 0.9.

Columns and labels:
[1] = molecular target: human Peroxisome Proliferator-activated Receptor delta (PPARd), PPARD (gene 5467) (UniProt Q03181); assay: ATG_PPARd_TRANS: Attagene TRANS-FACTORIAL HepG2 Assay for human Peroxisome Proliferator-activated Receptor delta (PPARd) (AID 2283002)
In short: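 Read-out is induced reporter mRNA, quantified by RT-PCR with fluorescent labelling and capillary electrophoresis after 24 h dosing. Cells are HepG2 transiently carrying multiple GAL4-UAS reporter units driven by exogenous NR-GAL4 chimeras; DMSO serves as baseline.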

[2] = molecular target: Peroxisome proliferator-activated receptor gamma (Homo sapiens) (UniProt P37231); assay: ATG_PPARg_TRANS: Attagene TRANS-FACTORIAL HepG2 Assay for human Peroxisome Proliferator-activated Receptor-gamma (PPARg) (AID 2283007)
In short: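 Read-out: reporter mRNA induction, detected by fluorescence after RT-PCR and capillary electrophoresis. Transiently transfected human HepG2 liver cells carrying a chimeric NR-Gal4 construct were dosed for 24 h; activity was fitted upward relative to DMSO.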

[3] = molecular target: Nuclear receptor subfamily 1 group I member 2 (Homo sapiens) (UniProt O75469); assay: ATG_PXR_TRANS: Attagene TRANS-FACTORIAL HepG2 Assay for human Pregnane X Receptor (PXR) (AID 2283008)
In short: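 Trans-factorial format: exogenous NR-Gal4 fusion activity, not endogenous factor, in transfected human HepG2 liver cells. After 24 h dosing, RNA isolated, reverse-transcribed, amplified and resolved by capillary electrophoresis; induction scored versus DMSO.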

[4] = molecular target: human Retinoic Acid Receptor beta (RARb), RARB (gene 5915) (UniProt P10826); assay: ATG_RARb_TRANS: Attagene TRANS-FACTORIAL HepG2 Assay for human Retinoic Acid Receptor beta (AID 2283004)
In short: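 HepG2 cells transiently transfected with multiplexed GAL4-UAS reporter units expressing chimeric NR–Gal4 fusions; 24 h compound exposure. Reporter mRNA quantified by RT-PCR, 6-FAM labelling, HpaI digestion and capillary electrophoresis; gain-of-signal fitted against DMSO baseline.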

[5] = molecular target: human RAR-related Orphan Receptor beta (RORb), RORB (gene 6096) (UniProt Q92753); assay: ATG_RORb_TRANS: Attagene TRANS-FACTORIAL HepG2 Assay for human RAR-related Orphan Receptor beta (RORb) (AID 2283010)
In short: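 Read-out is reporter mRNA induction, quantified by RT-PCR with fluorescent capillary electrophoresis, 24 h post-dose in transiently transfected HepG2 expressing exogenous NR-Gal4 chimera. Activity fitted upward versus DMSO.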

[6] = molecular target: human RAR-related Orphan Receptor gamma (RORg), RORC (gene 6097) (UniProt P51449); assay: ATG_RORg_TRANS: Attagene TRANS-FACTORIAL HepG2 Assay for human RAR-related Orphan Receptor gamma (RORg) (AID 2283011)
In short: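 Readout: reporter transcript induction (RT-PCR, fluorescent primer extension, capillary electrophoresis) after 24 h compound exposure of transiently transfected HepG2 cells carrying a RORg-Gal4 chimera and GAL4-UAS reporters; DMSO served as baseline, with increasing signal fitted.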

[7] = molecular target: Retinoic acid receptor RXR-alpha (Homo sapiens) (UniProt P19793); assay: ATG_RXRa_TRANS: Attagene TRANS-FACTORIAL HepG2 Assay for human Retinoid X Receptor alpha (RXRa) (AID 2283012)
In short: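 TRANS format reporting activity of exogenous RXRa-Gal4 chimera in transiently transfected HepG2, 24 h exposure. Reporter transcripts quantified by RT-PCR with capillary electrophoresis, with gain of signal scored relative to DMSO.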

[8] = molecular target: human Retinoic Acid Receptor gamma (RARg), RARG (gene 5916) (UniProt P13631); assay: ATG_RARg_TRANS: Attagene TRANS-FACTORIAL HepG2 Assay for human Retinoic Acid Receptor gamma (RARg) (AID 2283009)
In short: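 Transactivation of exogenous RARg-Gal4 fusion measured as reporter transcript induction after 24 h in transfected HepG2 cells. RNA reverse-transcribed, amplified, fluorescently labeled and resolved by capillary electrophoresis; increase relative to DMSO.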

[9] = read-out: Intercellular Adhesion Molecule 1 (ICAM1), ICAM1 (gene 3383); assay: BSK_3C_ICAM1: BioMAP Diversity Plus: 3C Assay for Intercellular Adhesion Molecule 1 (ICAM1) Biomarker Activity (AID 2283003; active = hit-call score of the fitted dose curve at least 0.9, where 1 is the maximum; inactive = score below 0.9); conditions: primary human endothelial cells (HUVEC); actives raise or lower the signal
In short: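 ELISA readout of ICAM1 in human umbilical vein endothelial cells in the 3C system, taken 24 h post-dose. Gain or loss of signal versus DMSO was fitted in both directions, with SRB total-protein staining run in parallel.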

Measured: AC50

Chain of Nuclear receptor subfamily 1 group I member 2 (Homo sapiens) (O75469 whole entry, looked up, the tested form may be a part): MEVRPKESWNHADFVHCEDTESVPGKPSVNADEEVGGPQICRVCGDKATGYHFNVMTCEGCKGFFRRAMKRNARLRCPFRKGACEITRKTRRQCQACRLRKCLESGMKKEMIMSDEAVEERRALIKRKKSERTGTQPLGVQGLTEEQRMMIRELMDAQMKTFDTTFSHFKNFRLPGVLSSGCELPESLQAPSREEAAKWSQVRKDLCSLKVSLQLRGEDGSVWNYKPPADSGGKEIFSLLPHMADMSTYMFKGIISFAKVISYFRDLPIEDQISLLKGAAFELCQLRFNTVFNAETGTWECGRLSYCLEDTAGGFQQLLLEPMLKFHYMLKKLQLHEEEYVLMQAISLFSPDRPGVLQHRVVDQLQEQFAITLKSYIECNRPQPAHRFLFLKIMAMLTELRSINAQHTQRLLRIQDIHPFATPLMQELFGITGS
Chain of Peroxisome proliferator-activated receptor gamma (Homo sapiens) (P37231 whole entry, looked up, the tested form may be a part): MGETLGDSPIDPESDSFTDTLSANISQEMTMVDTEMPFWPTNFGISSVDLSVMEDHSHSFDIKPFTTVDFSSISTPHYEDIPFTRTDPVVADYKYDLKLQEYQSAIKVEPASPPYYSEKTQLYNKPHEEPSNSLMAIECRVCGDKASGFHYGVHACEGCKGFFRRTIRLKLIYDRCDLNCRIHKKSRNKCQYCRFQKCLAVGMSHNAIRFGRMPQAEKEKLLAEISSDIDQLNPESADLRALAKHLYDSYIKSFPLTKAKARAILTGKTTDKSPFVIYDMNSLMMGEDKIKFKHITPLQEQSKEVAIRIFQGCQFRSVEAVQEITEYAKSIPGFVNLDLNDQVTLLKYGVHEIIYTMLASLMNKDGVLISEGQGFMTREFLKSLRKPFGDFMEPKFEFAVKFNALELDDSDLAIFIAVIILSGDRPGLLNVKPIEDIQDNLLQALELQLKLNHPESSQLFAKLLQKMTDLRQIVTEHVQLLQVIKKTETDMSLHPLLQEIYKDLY
Chain of human Retinoic Acid Receptor gamma (RARg), RARG (gene 5916) (P13631 whole entry, looked up, the tested form may be a part): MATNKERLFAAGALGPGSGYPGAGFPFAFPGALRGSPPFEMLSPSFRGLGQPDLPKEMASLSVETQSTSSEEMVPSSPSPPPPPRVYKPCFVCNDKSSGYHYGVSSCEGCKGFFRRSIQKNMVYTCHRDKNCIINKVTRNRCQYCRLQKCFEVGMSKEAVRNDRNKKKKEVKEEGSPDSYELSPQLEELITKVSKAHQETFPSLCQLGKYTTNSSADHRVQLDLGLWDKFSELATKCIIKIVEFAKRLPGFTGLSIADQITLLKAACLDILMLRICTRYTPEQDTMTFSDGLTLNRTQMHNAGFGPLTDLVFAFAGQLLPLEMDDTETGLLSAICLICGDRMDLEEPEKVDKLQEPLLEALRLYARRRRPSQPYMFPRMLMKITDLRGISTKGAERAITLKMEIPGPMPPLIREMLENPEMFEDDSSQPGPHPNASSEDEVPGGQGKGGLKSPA
Chain of Retinoic acid receptor RXR-alpha (Homo sapiens) (P19793 whole entry, looked up, the tested form may be a part): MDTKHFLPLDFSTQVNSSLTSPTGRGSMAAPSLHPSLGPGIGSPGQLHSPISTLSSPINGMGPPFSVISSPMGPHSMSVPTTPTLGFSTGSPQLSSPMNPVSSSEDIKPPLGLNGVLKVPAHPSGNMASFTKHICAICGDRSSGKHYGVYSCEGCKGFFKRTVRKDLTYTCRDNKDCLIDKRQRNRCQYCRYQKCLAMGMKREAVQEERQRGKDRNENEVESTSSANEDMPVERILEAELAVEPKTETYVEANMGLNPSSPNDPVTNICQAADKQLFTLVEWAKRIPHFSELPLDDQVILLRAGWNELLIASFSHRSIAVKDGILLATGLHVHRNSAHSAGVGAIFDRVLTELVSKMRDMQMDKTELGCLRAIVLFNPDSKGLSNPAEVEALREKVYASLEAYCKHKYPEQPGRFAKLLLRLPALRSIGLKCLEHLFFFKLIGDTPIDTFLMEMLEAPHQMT
Chain of human RAR-related Orphan Receptor gamma (RORg), RORC (gene 6097) (P51449 whole entry, looked up, the tested form may be a part): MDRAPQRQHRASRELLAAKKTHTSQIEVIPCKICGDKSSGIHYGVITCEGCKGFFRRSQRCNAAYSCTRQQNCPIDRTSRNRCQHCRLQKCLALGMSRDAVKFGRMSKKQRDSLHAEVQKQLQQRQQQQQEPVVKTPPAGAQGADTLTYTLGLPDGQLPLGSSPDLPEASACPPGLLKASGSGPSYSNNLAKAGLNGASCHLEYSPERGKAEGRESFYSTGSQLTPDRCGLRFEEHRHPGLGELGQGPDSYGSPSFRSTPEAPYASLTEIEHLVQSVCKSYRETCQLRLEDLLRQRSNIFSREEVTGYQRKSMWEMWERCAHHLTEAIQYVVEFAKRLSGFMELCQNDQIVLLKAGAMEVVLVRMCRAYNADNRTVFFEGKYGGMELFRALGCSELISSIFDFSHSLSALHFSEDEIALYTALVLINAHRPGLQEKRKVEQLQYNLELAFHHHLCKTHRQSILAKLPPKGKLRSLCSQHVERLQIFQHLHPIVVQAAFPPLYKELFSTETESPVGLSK
Chain of human RAR-related Orphan Receptor beta (RORb), RORB (gene 6096) (Q92753 whole entry, looked up, the tested form may be a part): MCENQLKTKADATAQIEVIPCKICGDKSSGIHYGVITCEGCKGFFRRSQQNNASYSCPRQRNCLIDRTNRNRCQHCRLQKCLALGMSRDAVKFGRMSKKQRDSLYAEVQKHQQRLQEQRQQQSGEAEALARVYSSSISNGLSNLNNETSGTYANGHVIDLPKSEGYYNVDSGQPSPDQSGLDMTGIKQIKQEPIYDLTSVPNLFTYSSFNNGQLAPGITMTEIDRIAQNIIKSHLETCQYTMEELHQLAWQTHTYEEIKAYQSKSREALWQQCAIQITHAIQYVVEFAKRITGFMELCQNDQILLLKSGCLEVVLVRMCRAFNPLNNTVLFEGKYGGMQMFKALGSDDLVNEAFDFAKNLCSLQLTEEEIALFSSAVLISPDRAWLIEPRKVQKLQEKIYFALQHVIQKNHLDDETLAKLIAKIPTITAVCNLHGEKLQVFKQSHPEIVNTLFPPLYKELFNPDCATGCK
Chain of human Peroxisome Proliferator-activated Receptor delta (PPARd), PPARD (gene 5467) (Q03181 whole entry, looked up, the tested form may be a part): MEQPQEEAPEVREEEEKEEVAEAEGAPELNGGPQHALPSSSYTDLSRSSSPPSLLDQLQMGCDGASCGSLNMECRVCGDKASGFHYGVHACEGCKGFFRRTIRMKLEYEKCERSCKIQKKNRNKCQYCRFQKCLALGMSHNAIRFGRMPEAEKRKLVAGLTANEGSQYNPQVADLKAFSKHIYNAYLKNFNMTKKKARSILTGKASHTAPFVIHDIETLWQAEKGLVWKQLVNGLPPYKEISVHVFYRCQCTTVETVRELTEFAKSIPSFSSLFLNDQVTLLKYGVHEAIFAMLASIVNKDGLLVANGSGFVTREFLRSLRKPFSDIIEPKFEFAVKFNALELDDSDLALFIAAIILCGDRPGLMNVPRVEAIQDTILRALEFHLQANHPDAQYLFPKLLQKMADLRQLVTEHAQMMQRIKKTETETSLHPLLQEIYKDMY
Chain of human Retinoic Acid Receptor beta (RARb), RARB (gene 5915) (P10826 whole entry, looked up, the tested form may be a part): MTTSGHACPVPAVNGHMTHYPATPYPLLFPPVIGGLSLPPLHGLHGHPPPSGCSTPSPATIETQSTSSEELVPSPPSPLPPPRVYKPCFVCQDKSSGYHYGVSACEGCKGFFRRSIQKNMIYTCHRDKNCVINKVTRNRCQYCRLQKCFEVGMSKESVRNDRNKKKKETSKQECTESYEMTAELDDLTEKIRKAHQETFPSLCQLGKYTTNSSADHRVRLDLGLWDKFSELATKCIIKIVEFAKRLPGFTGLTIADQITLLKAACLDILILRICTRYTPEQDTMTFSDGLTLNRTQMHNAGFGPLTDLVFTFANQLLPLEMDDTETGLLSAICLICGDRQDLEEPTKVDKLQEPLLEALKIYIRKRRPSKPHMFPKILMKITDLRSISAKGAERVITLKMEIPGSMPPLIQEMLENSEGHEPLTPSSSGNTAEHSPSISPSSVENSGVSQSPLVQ

C=CC(=O)OCCOC1C2CCC1C1CC=CC12 (configuration not stated)
inactive: [1] | [2] | [3]

CC(=O)OCC(C)OC(C)=O (configuration not stated)
inactive: [1] | [4] | [3] | [5] | [6]

Cc1cccc(N)n1
not listed: [2] | [8] | [9]
inactive: all other assays above

O=S(=O)(O)CC(O)CCl (configuration not stated)
active: [2] 26.4 µM
inactive: [1] | [3]

CC(=O)OCCC1CCCCC1
inactive: [1] | [2]

c1ccc(CNCc2ccccc2)cc1
inactive: [1] | [2]

CCC(C)(C)C1CCCCC1OC(C)=O (configuration not stated)
inactive: [1] | [4] | [2] | [8] | [7]

CCc1c(C(=O)O)c(=O)cnn1-c1ccc(Cl)cc1
inactive: [1] | [2] | [3]

O=c1cc[nH]c(=S)[nH]1
inactive: [1] | [2] | [3] | [8]

CC(C)CCCCCOC(=O)CCS
active: [3] 27.1 µM
inactive: [1] | [2] | [5] | [7]

O=c1cc(-c2ccccc2)oc2ccccc12
active: [2] 1.1 µM | [3] 6.29 µM
inactive: [1] | [8] | [7]

CC(C)(C)C(=O)CCc1ccc(Cl)cc1
inactive: [1] | [2] | [3] | [8] | [7]

CC(=O)c1ccc2c(c1)CCCC2
inactive: [1] | [2] | [3] | [7]

CC(=O)OCC(=O)[C@@]12N=C(C)O[C@@H]1C[C@H]1[C@@H]3CCC4=CC(=O)C=C[C@]4(C)[C@H]3[C@@H](O)C[C@@]12C
active: [7] 16.7 µM
inactive: [1] | [2] | [3] | [6]

CC(CC=O)CCCC(C)(C)O (configuration not stated)
inactive: [1] | [2] | [3] | [5] | [7]

Nc1ccc(Oc2ccc(N)c(N)c2)cc1
inactive: [1] | [3] | [8] | [7]
active: [2] 60.1 µM

CC(C)c1ccc(C=O)cc1
inactive: [1] | [2] | [3] | [5]

O=C1c2ccccc2C(=O)C1c1nc2ccccc2c(Br)c1O
active: [2] 11.5 µM
inactive: [1] | [3] | [5] | [6] | [7]

Cc1ccc2c(c1)C(=O)c1ccccc1C2=O
active: [2] 15.1 µM | [3] 6.18 µM
inactive: [1] | [8] | [7]

O=C(C=Cc1ccccc1)OCc1ccccc1
active: [2] 0.162 µM
inactive: [1] | [3] | [5] | [6]

Nc1ccc(-c2ccc(F)cc2)cc1
inactive: [1] | [2] | [3] | [6] | [7]

CC(C)CCCC(C)CC=O (configuration not stated)
inactive: [1] | [2] | [3] | [5]

C=CC(C)(C)C
inactive: [1] | [2] | [3] | [6] | [7]

O=C(c1ccccc1)C1CCC1
inactive: [1] | [2] | [3] | [5] | [7]

CCCOC(=O)CCCCC(=O)OCCC
inactive: [1] | [2] | [3] | [6] | [7]

NC(=O)N=NC(N)=O
inactive: [1] | [2] | [3] | [6] | [7]

C1=Cc2ccccc2C1
active: [2] 67.4 µM | [3] 6.06 µM
inactive: [1] | [8] | [5]

COC(=O)/C=C/C(C)=C\C=C\C(C)=C\C=C\C=C(C)\C=C\C=C(C)\C=C\C(=O)O
inactive: [1] | [3] | [5] | [7]
active: [2] 27.9 µM

CCN(Cc1cccc(S(=O)(=O)O)c1)c1ccc(C(=C2C=CC(=[N+](CC)Cc3cccc(S(=O)(=O)[O-])c3)C=C2)c2ccccc2)cc1
active: [2] 31.1 µM
inactive: [1] | [3] | [5] | [7]

CCCCCCCCCCc1ccccc1
not listed: [4] | [8] | [9]
inactive: all other assays above

CN(C)c1ccc(C(=N)c2ccc(N(C)C)cc2)cc1
inactive: [1] | [3] | [8] | [6] | [7]
active: [2] 26.6 µM

CCCCCCCCCCCCCOP(=O)(O)O
inactive: [1] | [3] | [8] | [6]
active: [2] 16.4 µM

CCC(C)OC(=O)c1ccc(O)cc1 (configuration not stated)
inactive: [1] | [8] | [7]
active: [2] 62.1 µM | [3] 14.8 µM

CCN(CCC#N)c1ccc(N=Nc2c(Cl)cc([N+](=O)[O-])cc2Cl)cc1
inactive: [1] | [8] | [7]
active: [2] 16.3 µM | [3] 1.05 µM

O=C1CC2CC1C1CCCC21 (configuration not stated)
not listed: [4] | [6] | [9]
inactive: all other assays above

O=c1c2ccccc2nnn1CCl
active: [3] 5.33 µM
inactive: [1] | [2]

c1ccc(CCCc2ccncc2)cc1
inactive: [1] | [3] | [6] | [7]
active: [2] 13.9 µM

O=C(C(Cl)Cl)N1CCOC12CCCCC2
inactive: [1] | [2] | [3] | [8] | [7]

Cc1cc(C)c(C)c(C)c1
inactive: [1] | [2] | [3] | [8] | [5]

CCCCCC/C=C/C=O
active: [2] 20.8 µM
inactive: [1] | [3] | [5]

CC(C)=CCCC(C)C=O (configuration not stated)
inactive: [1] | [2]
active: [3] 7.95 µM

CC=C1CC2C=CC1C2 (configuration not stated)
inactive: [1] | [6] | [7]
active: [2] 25.9 µM | [3] 7.51 µM

FC(F)=C(F)OC(F)(F)C(F)(F)C(F)(F)F
inactive: [1] | [2] | [3]

COC(=O)c1c(C)cc(O)c(C)c1O
inactive: [1] | [2] | [3] | [8] | [7]

CCCCCCCCCCC=CC#N
active: [2] 28.2 µM | [3] 29.9 µM
inactive: [1] | [5] | [7]

O=C(O)c1ccccc1Nc1cccc(C(F)(F)F)c1
active: [1] 40.1 µM | [2] 6.64 µM
inactive: [3] | [8] | [7]

CCCCCCCOC(=O)CCC
inactive: [1] | [8] | [5]

CO[Si](OC)(OC)c1ccccc1
inactive: [9] | [3]
